Only some compounds are listed: those with a hit (about 0.82% of all), similar ones and a draw of the others.
cardiac RTF act = increases calcium sensitivity of human cardiac regulated thin filaments; P19429+P45379; IANBD-labeled TnC RTF fluorescence at EC20 calcium; 0% EC20 calcium, 100% full calcium; activation, % at 7.2 µM; hit rate 0.24% among 340,000;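 active means activation above the mean over all tested compounds plus 3 SD, cut at about 30% in these data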;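 further: rise in fluorescence read as greater calcium sensitivity of cardiac thin filaments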
Cardiac RTF inh = cardiac RTF calcium desensitization | P19429+P45379 | IANBD-labeled cardiac RTF, Ca2+ fluorescence | inhibition, % at 7.15 µM | hit rate 0.12% among 340,000 | AID 493244;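 active means inhibition above the mean inhibition of all tested compounds plus 3 SD, cut at about 17% in these data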;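 further: assay run at fixed EC70 calcium of 1.6 mM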
C-LANA FP = inhibitors of KSHV LANA C-terminal domain DNA binding | MBP-C-LANA/FAM-LBS DNA binding, fluorescence polarization | inhibition, % at 9 µM | hit rate 0.078% among 340,000;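 active means highest replicate inhibition at or above 60% at 9 µM, even if other replicates fall short; inactive means all replicates below 60% inhibition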
Keap1-Nrf2 PPI = Keap1-Nrf2 (human) interaction inhibition | Keap1 Kelch-Nrf2 peptide fluorescence polarization, 1536-well | inhibition, % at 9.4 µM | AID 504523 | Q14145 | hit rate 0.15% among 340,000; in the data active means inhibition above about 12%;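 further: human Keap1 Kelch domain with fluorescein labeled Nrf2 9mer peptide probe; higher means more block of Keap1 binding to Nrf2 peptide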
Target sequence (Q14145 whole entry, looked up, the tested form may be a part): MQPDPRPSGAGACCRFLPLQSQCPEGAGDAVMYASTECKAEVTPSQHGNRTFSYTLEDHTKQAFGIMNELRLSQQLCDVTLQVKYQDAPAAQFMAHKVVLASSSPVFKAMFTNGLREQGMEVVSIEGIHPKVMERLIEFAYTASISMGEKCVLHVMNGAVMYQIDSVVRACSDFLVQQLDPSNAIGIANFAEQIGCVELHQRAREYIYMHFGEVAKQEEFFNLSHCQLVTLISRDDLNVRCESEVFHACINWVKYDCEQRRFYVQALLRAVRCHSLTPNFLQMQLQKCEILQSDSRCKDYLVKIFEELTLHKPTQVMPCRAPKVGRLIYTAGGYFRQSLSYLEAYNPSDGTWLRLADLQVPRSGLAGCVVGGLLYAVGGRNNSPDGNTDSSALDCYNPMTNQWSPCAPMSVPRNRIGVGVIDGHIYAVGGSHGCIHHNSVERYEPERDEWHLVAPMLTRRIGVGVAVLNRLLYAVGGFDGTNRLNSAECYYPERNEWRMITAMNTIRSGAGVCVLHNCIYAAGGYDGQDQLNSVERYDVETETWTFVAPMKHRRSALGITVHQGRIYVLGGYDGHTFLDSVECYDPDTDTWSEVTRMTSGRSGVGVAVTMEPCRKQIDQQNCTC
eLon inh = inhibitors of E. coli Lon protease; hit rate 0.42% among 360,000; AID 602123; purified E. coli Lon protease, fluorescence polarization; inhibition, % at 7.94 µM; in the data active means inhibition above about 13%, passing the limit was not always enough
Each line names hits and unclear results; the compound was inactive in the other large screens.

CN(C)CCCN1C(=O)c2cccc3cccc(c23)C1=O	none
CC(C)(C)N(NS(=O)(=O)c1ccc(F)cc1)c1ccccc1	none
N#CC1=C(N)SC(N)=C(C#N)C1c1ccc([N+](=O)[O-])cc1	none
COc1ccc(/C=C2\SC(=S)N(CCC(=O)N3CCCCC3)C2=O)cc1	none
Cc1c(O)c2c3c(cccc3c1O)C(=O)N(c1ccccc1)C2=O	cardiac RTF act 52
O=C(NCc1ccccc1)c1cc(C2COCCN2C(=O)OCCF)on1 (stereo unspecified)	none (no result: cardiac RTF act, Cardiac RTF inh, C-LANA FP, Keap1-Nrf2 PPI)
CCC(=O)N1CCCC(C)(C(=O)Nc2nccc3cccnc23)C1 (stereo unspecified)	none (no result: cardiac RTF act, Cardiac RTF inh, C-LANA FP, Keap1-Nrf2 PPI)
CCN(CC)C(=O)[C@H]1C[C@H](CC(=O)NCCc2ccccn2)C(=O)N2CCc3c([nH]c4cc(-c5ccco5)ccc34)[C@]12C	Keap1-Nrf2 PPI active
N=c1c(S(=O)(=O)c2ccc(Cl)cc2)cc2c(=O)n3ccccc3nc2n1C1CCCCC1	Keap1-Nrf2 PPI 24.6
CCCCn1c2nc3ccccc3nc2c2c(=O)n(CCC)cnc21	none
CCN1C(=O)/C(=C\N2CCN(C(=O)c3ccco3)CC2)SC1=S	none
COc1ccc(/C=C(\C#N)c2nc3ccccc3[nH]2)cc1O	none
CC(=O)NCCc1ccc(C(=O)COC(=O)C2CCCCC2)cc1	none
O=C(Nc1cccc(C(=O)N2CCCCC2)c1)C1CCCCC1	none
N#CC1=C(N)SC(N)=C(C#N)C1c1cccc(Oc2ccccc2)c1	cardiac RTF act 37.3
Cc1nc(NCCc2ccccc2)c2nnn(Cc3ccccc3)c2n1	none
CC(=NNC(=O)c1ccncc1)c1ccc2ccccc2c1O	cardiac RTF act 48
Cc1cc(C(=O)COc2cc(F)ccc2[N+](=O)[O-])c(C)n1CC1CCCO1 (stereo unspecified)	none
N#CC1=C(N)OC2=C(CC/C2=C\c2ccccc2)C1c1ccccc1 (stereo unspecified)	cardiac RTF act 127.3
CCN(CC)c1ccc(/C=C(/C#N)c2nc3ccccc3[nH]2)c(OC(C)C)c1	cardiac RTF act 147.6
CCN(CC)C1=CC2=CC(=C(C#N)C#N)CCC2CC1 (stereo unspecified)	cardiac RTF act active
CC(C)CC(=O)NC(NCC1CCCO1)C(Cl)(Cl)Cl (stereo unspecified)	none
COc1cc(/C=C2\Oc3cc(O)ccc3C2=O)ccc1O	cardiac RTF act 41
CC/C(=C(/CC)c1ccc(O)cc1)c1ccc(O)cc1	Cardiac RTF inh 17.9 (no result: Keap1-Nrf2 PPI)
COCCN(C(=O)CN1CCCc2ccccc21)c1c(N)n(Cc2ccccc2)c(=O)[nH]c1=O	cardiac RTF act 60.7
CCN1CCN(Cc2c(O)ccc3c2O/C(=C\C=C\c2ccccc2OC)C3=O)CC1	cardiac RTF act 166
CC(=NNC(=O)c1ccncc1)c1ccccc1O	none
N#C/C(=C\c1coc2ccccc2c1=O)C(N)=S	none
NC(=O)CC(NC(=O)Cc1cccc2ccccc12)c1ccc(NCc2ccc(F)cc2)c([N+](=O)[O-])c1 (stereo unspecified)	none
CC1=CC2=NC(=O)/C(=C\c3cc(C)n(-c4cccc(Cl)c4)c3C)C(=N)N2O1	none
CCN1/C(=C/C(C)=O)Sc2ccc(OC)cc21	none
COc1ccccc1N(CC(=O)NCc1ccccn1)S(C)(=O)=O	none
O=[N+]([O-])c1c(NCCCO)cc(Sc2ccc(Cl)cc2)c2nonc12	none
CC(=O)NC(=S)Nc1ccc(NC(=S)NC(=O)/C=C/c2ccco2)cc1	none
O=C(NN=Cc1ccccc1O)c1cccc([N+](=O)[O-])c1	none
Cc1ccc(NC(=S)NCc2ccc(S(N)(=O)=O)cc2)c(C)c1	none
COc1ccc(C(=O)c2sc3nc(C)cc(-c4cccs4)c3c2N)cc1	cardiac RTF act 67.7
CC(C(=O)N(C)C1CCS(=O)(=O)C1)N1C(=O)/C(=C/c2ccco2)SC1=S (stereo unspecified)	none
N#C/C(=C\c1ccc(O)cc1)C(=O)NCc1ccccc1	none
COc1cc(/C=C2/SC(=S)N(Cc3ccccc3)C2=O)cc(Cl)c1O	cardiac RTF act 71.3
C=CCN1C=CC(=C/C=C(/C#N)C(=O)OCC)C=C1	cardiac RTF act 123.0
CC1=CC2=C(OC1N(C)C)c1cccc3cccc(c13)C2=O (stereo unspecified)	eLon inh 64
CCOC(=O)C1Nc2ccc(C(F)(F)F)cc2C2c3ccccc3CC12 (stereo unspecified)	none
O=C(COc1ccc(Cl)cc1)NCc1ccccc1	cardiac RTF act 151.8
CC(C)(C)NC(=O)C(c1ccc(-c2ccccc2)cc1)N(C[C@H]1CC[C@@H]([C@@H]2CC[C@H](CO)O2)O1)C(=O)c1ccc(C(C)(C)C)cc1 (stereo partly specified)	none
CCN(CC)CCCN(C(=O)c1ccc(F)cc1)c1nc(-c2ccc(OC)cc2)cs1	none
N#C/C(=C/c1ccc(N2CCOCC2)o1)C(=O)NC1CCCCC1	cardiac RTF act 50
O=C(NCCCNC(=O)c1cnccn1)c1ccc(Br)cc1	none
COc1ccc(OC)c(N(CC(=O)NCc2ccccn2)S(C)(=O)=O)c1	eLon inh 31
N#C/C(=C\c1ccc(N2CCOCC2)o1)c1nc2ccccc2[nH]1	cardiac RTF act 258.6
COCCNC(=O)COc1coc(CN2CCN(Cc3ccccc3)CC2)cc1=O	none
O=C1OCCOC2CCCc3oc(C4=CCCCC4)c1c32 (stereo unspecified)	none (no result: cardiac RTF act, Cardiac RTF inh, C-LANA FP, Keap1-Nrf2 PPI)
CN(C)S(=O)(=O)c1ccc2c(c1)/C(=C/c1cc3c([nH]1)CCCC3)C(=O)N2	cardiac RTF act 61
CCOc1ncccc1C(=O)Nc1cc(S(=O)(=O)N2CCOCC2)ccc1OCC(F)(F)F	none
Cc1ccc(C)n1/N=C1/NC(=O)CS1	C-LANA FP 87
Cc1ccc(C)c(-n2cc(CNCCc3cnccn3)c(-c3ccccc3)n2)c1	eLon inh 38.6
N=C1/C(=C\c2coc3ccccc3c2=O)C(=O)N=C2SC=CN12	cardiac RTF act 81
COc1ccc(NC(=O)/C(C#N)=C\c2ccc(N3CCOCC3)o2)cc1	cardiac RTF act 135
COc1ccc(-c2noc(CCC(=O)NCCc3ccccc3)n2)cc1	cardiac RTF act 37.8
CCOC(=O)C1C(=O)NC(SCC(N)=O)=C(C#N)C1c1ccccc1OCC (stereo unspecified)	cardiac RTF act 38
C=CCOc1ccc(C2C(C(=O)c3cccs3)=C(O)C(=O)N2c2nnc(C)s2)cc1 (stereo unspecified)	cardiac RTF act 44.3
CCCS(=O)(=O)c1ncc(Cl)c(C(=O)Nc2ccc(S(=O)(=O)Nc3ncccn3)cc2)n1	Keap1-Nrf2 PPI 42
